Compound activity deposited in PubChem BioAssay by Fisher Drug Discovery Resource Center.
Most compounds without a hit are left out; they make up all but 0.3% or so of the library.
NPYLR7 ag – activates Aedes aegypti NPYLR7 receptor; AID 1259423; HEK293T NPYLR7/Galpha15, GCaMP6s calcium fluorescence; 270,000 tested, 0.15% active; activation, % at 10 µM; in the data active = activation above about 40%
hcGAS lum – blocks human cGAS activity; recombinant h-cGAS, ATP depletion, Kinase-Glo luminescence; Q8N884; 290,000 tested, 0.081% active; inhibition, % at 12.5 µM
Target sequence (Q8N884 whole entry, looked up): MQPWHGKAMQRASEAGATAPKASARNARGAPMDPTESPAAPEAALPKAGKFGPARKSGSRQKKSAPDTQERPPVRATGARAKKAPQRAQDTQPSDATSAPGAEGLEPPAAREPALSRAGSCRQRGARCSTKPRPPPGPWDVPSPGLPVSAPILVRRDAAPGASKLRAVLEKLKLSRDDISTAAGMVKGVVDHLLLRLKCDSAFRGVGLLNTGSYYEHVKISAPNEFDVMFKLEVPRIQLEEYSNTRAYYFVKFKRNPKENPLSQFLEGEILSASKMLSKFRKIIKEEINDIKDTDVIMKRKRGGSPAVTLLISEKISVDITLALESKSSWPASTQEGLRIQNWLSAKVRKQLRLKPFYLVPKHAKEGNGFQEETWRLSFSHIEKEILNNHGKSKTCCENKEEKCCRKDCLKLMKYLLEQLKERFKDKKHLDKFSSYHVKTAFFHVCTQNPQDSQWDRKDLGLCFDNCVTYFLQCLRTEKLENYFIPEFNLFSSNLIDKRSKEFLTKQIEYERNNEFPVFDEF
mcGAS inh – inhibitors of mouse cGAS; Q8C6L5; recombinant cGAS, Kinase-Glo ATP depletion luminescence; inhibition, % at 12.5 µM; 160,000 tested, 0.15% active; AID 1259399
Hits are given with their value; . = inactive; / = no result given; + = active, no number. Cut-off read from the data, not from the text of the source, unless noted: active = inhibition above about 40%; inactive = the rest.

SMILES | NPYLR7 ag | hcGAS lum | mcGAS inh
Nc1nc2nc(C(F)(F)F)[nH]c2c(=O)[nH]1 | . | . | /
COc1ccccc1-c1cc(C(=O)NCCCN2CCOCC2)n2nc(-c3ccc(Cl)cc3)cc2n1 | . | . | 42
C=CCOCC(O)CN(Cc1ccc2c(c1)OCO2)Cc1ccc(C)s1 (stereo not drawn) | . | . | 82.6
Cc1ccc(-n2nnc(C(=O)Nc3ccc4oc(=O)ccc4c3)c2C)cc1 | . | . | .
CCCS(=O)(=O)N1CCN=C1SCc1cc(C)ccc1C | . | . | .
CCOc1ccc(-c2cc(-c3nc(-c4ccc(OC)cc4)no3)[nH]n2)cc1 | . | . | .
CCN1CCCC1CNC(=O)CCC1CCN(C2CCSCC2)CC1 (stereo not drawn) | . | . | /
CCN1/C(=C\C=C2/SC(=NCc3ccccc3)N(C)C2=O)Sc2ccccc21 | . | . | .
Cc1cc(C)cc(NC(=O)CSc2nc3c(c(=O)[nH]2)CN(CCc2ccccc2)CC3)c1 | . | . | .
Cc1c(C2Nc3ccccc3C(=O)N2C2CC2)cc(C#N)n1C (stereo not drawn) | . | . | .
CC(=O)Nc1ccc(NC(=O)CSc2nc3c(-c4ccccc4)c(C)nn3c(=O)[nH]2)cc1 | . | . | .
CC1(C)C2([N+](=O)[O-])CN3CC1([N+](=O)[O-])CN(C2)C3c1ccccc1F (stereo not drawn) | . | . | /
N#CC1C(=N)SC(=N)C(C#N)C1c1cccc(Cl)c1Cl (stereo not drawn) | . | . | .
Nc1c(C=C2C=CC(=O)C=C2)c(=O)nc2sc(-c3ccccc3Cl)nn12 | . | 42 | /
O=C(O)c1cc(Br)c2ccccc2c1O | . | . | 67.9
CC1CC2(C)Oc3ccccc3C3OCC1(CO)C(C)C32 (stereo not drawn) | 43 | . | .
COC(C)(C)CC(C)NCc1noc(-c2ccco2)n1 (stereo not drawn) | . | . | .
CCCc1nc(C)sc1C(=O)N(C)CCc1ccc(OC)c(OC)c1 | . | . | .
CCCCCCc1ccc(C(=O)Nc2ccc(N3CCCC3)c(C(=O)NC(C)C)c2)cc1 | . | . | .
O=C1NC(=S)S/C1=C/C=C/c1ccccc1 | . | . | .
CC(=O)Oc1c(/C=C(\C#N)C(N)=O)[nH]c2ccccc12 | 51 | . | /
COc1cccc(OC)c1OCCCOc1ccc([N+](=O)[O-])cc1 | . | . | /
CCOC(=O)C1=C(O)/C(=C\c2ccc(N(C)C)cc2)SC1=Nc1ccc(OC)cc1OC | 79 | . | .
O=C(CCc1ccccc1Cl)N1CCC(CO)(CCc2ccccc2)CC1 | / | . | /
O=S(=O)(Nc1ccc(Cl)cc1F)c1ccc(Cl)s1 | . | . | /
SMILES | NPYLR7 ag | hcGAS lum | mcGAS inh
CCOc1nc(Cl)c(C#N)c(-c2ccccc2)c1C#N | . | 44.6 | /
O=[N+]([O-])c1ccc(OC2=NS(=O)(=O)c3cc([N+](=O)[O-])ccc32)cc1 | . | . | .
O=C(C1=C(O)C(=O)N(CCCN2CCOCC2)C1c1ccc(Cl)c(Cl)c1)c1ccco1 (stereo not drawn) | . | . | .
COc1ccc(C2C(C(N)=O)=C(C)Nc3ncnn32)cc1 (stereo not drawn) | . | . | .
CCOc1cc(/C=C2/NC(=S)NC2=O)cc(Br)c1O | 52 | . | .
Nc1c(O)ccc2c1C(=O)c1ccccc1C2=O | . | . | .
COCCN(Cc1ccc(C)cc1)CC(O)COCC(C)C (stereo not drawn) | . | . | 90
O=C(CNC(=O)c1ccncc1)N=Nc1c(O)n(CCc2ccccc2)c2ccccc12 | . | . | .
COc1cc(C)c2c(c1C=O)Oc1c(c(C)c(O)c3c1C(O)OC3=O)OC2=O (stereo not drawn) | . | 70 | 41
N#CC(C#N)=C1C=C2C=C(N3CCN(Cc4ccccc4)CC3)CCC2CC1 (stereo not drawn) | 47.1 | . | /
Cc1cccc(COC2CCCN(C(=O)C3CCCC3)C2)c1 (stereo not drawn) | . | . | .
C#CCOCC(O)CN(Cc1cccn1Cc1ccccc1C)C1CC1 (stereo not drawn) | . | . | 41
COCc1[nH]n2c(=O)cc(Cc3ccccc3)nc2c1-c1ccccc1 | . | 56 | /
COC(=O)c1sccc1N=CC1=C(O)CC(C)(C)CC1=O | . | . | /
COC(=O)C1C(=N)OC2=C(C(=O)CC(C)(C)C2)C1c1cccs1 (stereo not drawn) | . | . | /
Cn1c(=O)c2c(nc(Br)n2CCSc2nc3ccccc3s2)n(C)c1=O | . | . | .
Cc1cc(C(C#N)C(=O)/C=C/c2ccc(N(C)C)cc2)nc(C)n1 (stereo not drawn) | . | . | /
O=C(NCc1cccc(F)c1F)c1ccc(-c2cc(-c3cccc4c3OCCO4)[nH]n2)cc1 | / | . | 105
O=C1SC(Nc2ccc(I)cc2)C(=O)N1c1ccccc1 (stereo not drawn) | 63 | . | .
Cc1cc(C)n(C(=O)c2sccc2S(=O)(=O)N(C)c2ccccc2)n1 | . | . | .
Cc1ccc(Nc2nc(Nc3cccc(F)c3)nc3nccnc23)c(C)c1 | 51.5 | . | /
CCc1cnc2c(c1NCCN1CCOCC1)c(=O)n(C)c(=O)n2C | . | . | /
CCSCCNC(=O)c1ccc(-c2cc(-c3cccc4c3OCCO4)[nH]n2)cc1 | . | . | .
O[C@@H]1CN(Cc2ccncc2Cl)CC[C@H]1c1ccc2c(c1)OCO2 | 49 | . | /
N#Cc1c(N)oc2c3c(c(O)cc12)C(=O)c1ccccc1C3=O | . | 48.3 | /
SMILES | NPYLR7 ag | hcGAS lum | mcGAS inh
Cc1ncc(C(=O)N(CCN(C)C)CC2CCCO2)c(C)n1 (stereo not drawn) | / | . | .
Nc1nc2nc(Br)[nH]c2c(=O)[nH]1 | . | 52 | .
COc1cc(C(=O)C=Cc2cc(OC)c(O)c([N+](=O)[O-])c2)ccc1O | . | . | /
CCOc1cccc(C=C2Oc3cc(O)ccc3C2=O)c1OC | 70 | . | /
CC(C)c1cc(NC(=O)N2CCSC(C)(C)C2)no1 | . | . | /
CN(C)c1ccc(/C=C2/SC(=S)N(CC(=O)O)C2=O)cc1Br | 124 | . | /
O=C(Cc1ccc(Cl)cc1Cl)NCCN1C(=O)CCCC1=O | . | . | /
CCc1ccc2c(c1)NC(=O)C2(C)Cc1ccccc1F (stereo not drawn) | . | . | .
COC(=O)/C(C#N)=C/c1c(Oc2ccc(C)cc2)nc2ccccn2c1=O | . | . | .
O=[N+]([O-])c1cc(S(=O)(=O)Nc2cc(Cl)ccc2F)ccc1F | 40 | . | /
Brc1c(Br)c(Br)c2[nH]cnc2c1Br | . | . | .
O=C1NC(=S)SC1=Cc1cc(Cl)c2c(c1)OCO2 | . | . | .
O=[N+]([O-])c1ccc2c(c1)S(=O)(=O)C=C2 | . | . | 86.1
CCOC(=O)c1c(N)c2c(-c3ccccc3)c(C#N)c(OCC)nc2n1C | . | . | /
CCOC(=O)C1=C(O)/C(=C\c2cc(OC)cc(OC)c2)SC1=Nc1ccccc1F | . | . | .
COc1cccc2c1C(=O)c1ccccc1C2=O | . | . | .
CC(C)=CCc1c2c(c(O)c3c(=O)c(O)c(-c4ccccc4)oc13)C=CC(C)(C)O2 | . | . | .
CCCCC(CC)C(=O)Nc1c(-c2ccc(C)cc2)nc2cc(C)ccn12 (stereo not drawn) | . | . | .
